# Test results as given in paper PMC7819943, “Rice protein-binding microarrays: a tool to detect cis-acting elements near promoter regions in rice”.
# The full ranking holds about 39,000 sequences; the median of “fluorescence intensity (a.u.)” is about 4,300, and the highest 2% start at about 39,000. Many of the other results were omitted from the sample, so the highest values are more common in it than they were.
# Biological target: T1, OsSMF1 (Oryza sativa, UniProt Q6ZLB0 1-436)
# T1 sequence: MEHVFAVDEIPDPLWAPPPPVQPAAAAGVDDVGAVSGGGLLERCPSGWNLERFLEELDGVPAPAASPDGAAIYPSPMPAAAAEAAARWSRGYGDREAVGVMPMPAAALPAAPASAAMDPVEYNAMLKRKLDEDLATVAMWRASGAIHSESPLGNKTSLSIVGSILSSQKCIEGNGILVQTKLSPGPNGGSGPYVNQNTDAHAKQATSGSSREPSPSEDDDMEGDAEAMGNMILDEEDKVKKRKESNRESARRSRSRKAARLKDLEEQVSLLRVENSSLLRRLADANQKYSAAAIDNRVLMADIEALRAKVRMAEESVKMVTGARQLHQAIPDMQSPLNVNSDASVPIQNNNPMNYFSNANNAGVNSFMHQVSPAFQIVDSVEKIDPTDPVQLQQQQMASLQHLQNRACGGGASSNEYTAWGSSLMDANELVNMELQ
# Experiment: protein-binding microarray (RPBM); PBS, 2% BSA, 51.3 ng/ul salmon testes DNA, 50 uM zinc acetate, 200 nM TF, 25 C, 1 h; high values mean tight binding
# Conditions: protein: recombinant; tags: N-terminal polyhistidine and DsRed monomer fusion (pET32a); chain copies: 2; label: CyDye5-dUTP incorporated in the synthesized complementary strand; 3' TTTTT single-stranded linker to array surface; dsDNA, one strand shown
# How it was run: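 Using Ni–NTA, transcription factors fused N-terminally to polyhistidine and DsRed were purified after expression in E. coli BL21-CodonPlus. These were incubated at 200 nM with a blocked, double-stranded custom Agilent array for 1 h at 25 °C in a buffer containing 50 µM zinc acetate, and the array was washed. The binding signal is per-feature fluorescence intensity (arbitrary units) on an Axon 4000B scanner.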
row,Sequence,binding signal
1,GTCGGCCCATGAATATGCTGACGTCACTTTTGAGCCCACTCGGAGTCACCTAGTGCAG,36600 fluorescence intensity (a.u.)
2,GTTAGCGTGGCATGCCACGTCATCTCACGAAGCGGGTTAGCGGAGTCACCTAGTGCAG,18100 fluorescence intensity (a.u.)
3,AAGCTTACAACATGTTCTATAATTTATTTAATTCTACAAACGGAGTCACCTAGTGCAG,45700 fluorescence intensity (a.u.)
4,CGTATATGTATATATACATACTTTATACACATATATATACCGGAGTCACCTAGTGCAG,3360 fluorescence intensity (a.u.)
5,TCATTAACATCAATATGAATGTGAGAAATGCTAGAATGACCGGAGTCACCTAGTGCAG,3240 fluorescence intensity (a.u.)
6,GGGCCAAAACAAAGCCAGCGTGCAACCCTCGACAAAGCACCGGAGTCACCTAGTGCAG,4110 fluorescence intensity (a.u.)
7,TGTTCTAACAATAGCATTTCTTGCATTTAACTATGTTCCTCGGAGTCACCTAGTGCAG,52900 fluorescence intensity (a.u.)
8,CATATATGCCCATCACCCCAATAAGAGTTCCGAATTAGATCGGAGTCACCTAGTGCAG,3560 fluorescence intensity (a.u.)
9,TTGTCGCGATGTGCCCCTTCTACGGGGTGCCACGTCACATCGGAGTCACCTAGTGCAG,39500 fluorescence intensity (a.u.)
10,CCCGTGACGTGTCGGCATCGGAGGGCCCCTCGTCGGGGTCCGGAGTCACCTAGTGCAG,10200 fluorescence intensity (a.u.)
11,GAGAGAATCTTGGAACGATTAGTAGTACATAAAGTAGAATCGGAGTCACCTAGTGCAG,3650 fluorescence intensity (a.u.)
12,GGAGAGCTCCGGGAAGACGCGCGCTGACGCGGCCTCCCTGCGGAGTCACCTAGTGCAG,8860 fluorescence intensity (a.u.)
13,CCCTCAAGGGCTCAAAACACTCAAACAGTTCTACATATATCGGAGTCACCTAGTGCAG,57600 fluorescence intensity (a.u.)
14,TAAAATTATTATATTTTATAAGAAAGGTAACAAGTAAACACGGAGTCACCTAGTGCAG,28600 fluorescence intensity (a.u.)
15,TTTAGCTCTCGTCGATGTGGTGTTTGTTGGGTTTTCCCTTCGGAGTCACCTAGTGCAG,3670 fluorescence intensity (a.u.)
16,GTAAATTTCATAAAATCCCACGTATTATGATTCAAATTGCCGGAGTCACCTAGTGCAG,5110 fluorescence intensity (a.u.)
17,CGCGTCCGCAGTGTCCCACTCCCGCCACTCCTTCCACCCCCGGAGTCACCTAGTGCAG,3780 fluorescence intensity (a.u.)
18,TGAACCTCGAAGATGCAAATATGTAGTAGTACGTAGGTCCCGGAGTCACCTAGTGCAG,3310 fluorescence intensity (a.u.)
19,TTTGGTGCGAGCGAAATACCAGGATCTTTATACACATAGCCGGAGTCACCTAGTGCAG,58000 fluorescence intensity (a.u.)
20,AATGTAAGTCATTCTAGCATTTCTCATTAACATCAATATGCGGAGTCACCTAGTGCAG,3240 fluorescence intensity (a.u.)
21,TGGTGATATCAATAGGATTGGAAGAGATTTGTCAGCCTATCGGAGTCACCTAGTGCAG,3450 fluorescence intensity (a.u.)

row,Sequence,binding signal
1,TGTTTTCTAATATTTACAATCAGATCCCTTGAGTGAGTCACGGAGTCACCTAGTGCAG,4150 fluorescence intensity (a.u.)
2,TAGATGTTACTCCCTCCGTCCCTTCGTCCTAAAATGTAGCCGGAGTCACCTAGTGCAG,35900 fluorescence intensity (a.u.)
3,ATAAAGTAACACATACACAAAGCCACATCATCAATATTTTCGGAGTCACCTAGTGCAG,8990 fluorescence intensity (a.u.)
4,TTGTGATGTCCACGTATTCAGGATTAGACCACAGGCCCGGCGGAGTCACCTAGTGCAG,8170 fluorescence intensity (a.u.)
5,TTTTGCACACATGTATCATGCTGACGTCAGCATGACGTGGCGGAGTCACCTAGTGCAG,61200 fluorescence intensity (a.u.)
6,TTTGTACTCATTTTATTACAACATGAACAAACCCTTCTTTCGGAGTCACCTAGTGCAG,3500 fluorescence intensity (a.u.)
7,AACCGAATCCAATCGAGCTCAGGACGAGGCGGAGGAGGAGCGGAGTCACCTAGTGCAG,42900 fluorescence intensity (a.u.)
8,AGCAGAGTGATCTCTGATGGTCACGGGCCGAGAAGGGAAGCGGAGTCACCTAGTGCAG,45700 fluorescence intensity (a.u.)
9,GCCGCTTTTGCGAATTTTGCACGTAGACCCCTTGCCGCCCCGGAGTCACCTAGTGCAG,3330 fluorescence intensity (a.u.)
10,CGGTGTTTGTAATTCATTTTATATAATGAAAATGGATTATCGGAGTCACCTAGTGCAG,44600 fluorescence intensity (a.u.)
11,TTCTACAACTTGGACCATAAAACGTGTAGTTTTGTGAAATCGGAGTCACCTAGTGCAG,3570 fluorescence intensity (a.u.)
12,ATTCACAGGCCTTTCTTAATTAAAACGGTAGATGGAGCAACGGAGTCACCTAGTGCAG,28400 fluorescence intensity (a.u.)
13,CCGCCTGACACGTGTAAGAGCAAGTTTAATAGTATAGCCCCGGAGTCACCTAGTGCAG,13800 fluorescence intensity (a.u.)
14,TTGCATCAGGCCCTCTTCAATGATTTAAACAAACAATGGACGGAGTCACCTAGTGCAG,52300 fluorescence intensity (a.u.)
15,CATTTCCAAATTACATGTATGAATCCAACCAAAACTTTTCCGGAGTCACCTAGTGCAG,17200 fluorescence intensity (a.u.)
16,TCAATCTGGCGGGGTTTATTTGTGACCCTCGATCGGTCAACGGAGTCACCTAGTGCAG,4060 fluorescence intensity (a.u.)
17,CTTCCACTGACATGACACCAAGAGACCACTTTCTTTAATTCGGAGTCACCTAGTGCAG,3250 fluorescence intensity (a.u.)
18,AGTGCTAGTCATCACTGTATTAGATTTAGGAATCTCTTCTCGGAGTCACCTAGTGCAG,3600 fluorescence intensity (a.u.)
19,ATGAAGGATGCTTAAAAGTCTATTTTGCCTCGGCAAAATACGGAGTCACCTAGTGCAG,28700 fluorescence intensity (a.u.)
20,TCGGATCGAATTGCCACGTAAGCGCCACGTCGATGCCACACGGAGTCACCTAGTGCAG,33000 fluorescence intensity (a.u.)
21,TACTATTAGGTATGTGGTATCCATAACCCTGACACATACCCGGAGTCACCTAGTGCAG,3600 fluorescence intensity (a.u.)
